Data on 7 compounds can be found in PubChem BioAssay (Tox21).

Where “and” joins values, the source holds several entries; their conditions need not be identical. Equal values may be shown once. Unmarked numbers belong to inactive results. Inconclusive results are not listed. Calls of active or inactive are those of the source. Unless noted, calls come from the whole dose curve; as a rule, active = well fitted curve in the direction sought with a large enough effect in the repeat runs; inconclusive = weak or mixed curves; inactive = no such curve, though single readings can be large; an effect the other way counts as inactive or inconclusive.

Assay [1] can be described thus: qHTS assay for small molecule agonists of the p53 signaling pathway (AID 651631; calls by dose curve; note: nearly all actives have a fitted effect of over 15% in size; note: potency is the fitted concentration of half-maximal effect). Summed up: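 HCT-116 cells carrying a stable p53 response element–beta-lactamase reporter were plated, rested 5 h at 37 °C, then exposed to compound in DMSO for 16 h at 37 °C; reporter activity was read as FRET substrate fluorescence after 2 h at room temperature.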
In general terms: qHTS replaces the single test concentration by a dilution series.

Assay [2] is described as follows: qHTS assay for small molecule agonists of the p53 signaling pathway - cell viability (AID 651633; calls by dose curve; note: nearly all actives have a fitted effect of over 30% in size; note: potency is the fitted concentration of half-maximal effect). Summed up:
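p53RE-bla cells, seeded at 4,000 per well and rested 5 h at 37 C/5% CO2, received compounds in DMSO for 16 h at 37 C. CellTiter-Glo was then added, and luminescence was read after 30 min at room temperature to gauge cytotoxicity.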

Assay [3] in a line: qHTS assay for small molecules that induce genotoxicity in human embryonic kidney cells expressing luciferase-tagged ATAD5 - cell viability (AID 651634; calls by dose curve; note: nearly all actives have a fitted effect of over 25% in size; note: potency is the fitted concentration of half-maximal effect). An outline of the steps: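 Seeding of 2,000 HEK293T ATAD5-luciferase cells per well preceded pin-tool compound transfer. Plates sat 15.5 hr at 37C under 5% CO2, then fluorescence was read after 30 min with CellTiter-Fluor.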

Assay [4] is described as follows: qHTS assay for small molecule disruptors of the mitochondrial membrane potential - cell viability (AID 720634; calls by dose curve;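 note: human HepG2 liver cancer cells; series mostly up to about 83 µM; nearly all actives have a fitted effect of over 20% in size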). An outline of the steps:
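Measuring cytotoxicity alongside mitochondrial potential, the screen quantified ATP by luminescence in HepG2 cells after 1 hr compound incubation and a 30 min room-temperature CellTiter-Glo step.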

Assay [5] is described as follows: qHTS assay for small molecule disruptors of the mitochondrial membrane potential (AID 720635). Note: potency is the fitted concentration of half-maximal effect. Summed up:
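HepG2 cells (2,000/well) attached overnight at 37C, then took compound for 1 hr at 37C, 5% CO2. Mito-MPS dye was added for 30 min; fluorescence was read at 490/535 nm (monomers) and 540/590 nm (aggregates).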

Assay [6] is described as follows: qHTS assay to test for compound auto fluorescence at 590 nm (red) in HepG2 cells (AID 720674). An outline of the steps:
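Rose Bengal sodium served as the red fluorophore standard. HepG2 monolayers (overnight attachment, MEM with 10% FBS) were exposed to test compounds for 1 hr at 37 C and read at Ex 540/Em 590 nm.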

A short description of assay [7]: qHTS assay to test for compound auto fluorescence at 535 nm (green) in HepG2 cells (AID 720675).
A short description of assay [8]: qHTS assay to test for compound auto fluorescence at 460 nm (blue) in HEK293 cells (AID 720678). An outline of the steps:
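Intrinsic compound fluorescence is recorded in live HEK293 cultures after overnight incubation at 37C, 5% CO2, using excitation 405 nm and emission 460 nm. Values are referenced to triamterene.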

A short description of assay [9]: qHTS assay to test for compound auto fluorescence at 590 nm (red) in HEK293 cells (AID 720679). Summed up: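 Red autofluorescence, HEK293 cells: 2,000 cells/well; attach 4-5 hr 37C; add 23 nL cpd or DMSO; incubate o/n 37C 5% CO2; read Ex540/Em590; Rose Bengal sodium reference.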
A short description of assay [10]: qHTS assay to test for compound auto fluorescence at 535 nm (green) in HEK293 cells (AID 720680).
Assay [11] is described as follows: qHTS assay to test for compound auto fluorescence at 460 nm (blue) in HEK293 cell free culture (AID 720681). An outline of the steps: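 Test compounds were pinned into cell-free culture medium (DMEM with 10% FBS) and fluorescence was read directly at Ex/Em 405/460 nm. Signals were expressed as fluorescence equivalents of triamterene, with DMSO vehicle as control.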

A short description of assay [12]: qHTS assay to test for compound auto fluorescence at 535 nm (green) in HEK293 cell free culture (AID 720682). An outline of the steps:
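Read-out: 485/535 nm fluorescence intensity, calibrated against fluorescein. Medium only (DMEM + 10% FBS, no cells); test compound or DMSO vehicle added by pintool before plate reading.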

A short description of assay [13]: qHTS assay to test for compound auto fluorescence at 590 nm (red) in HEK293 cell free culture (AID 720683). An outline of the steps:
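Tox21 10K library compounds were pinned into cell-free DMEM with 10% FBS and fluorescence was read at excitation 540 nm. Activity is expressed as Rose Bengal sodium equivalency.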

Assay [14] can be described thus: qHTS assay to test for compound auto fluorescence at 590 nm (red) in HepG2 cell free culture (AID 720684). Summed up: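 Red fluorescence (540 nm excitation, 590 nm emission) was measured after compound transfer into cell-free MEM supplemented with 10% FBS. Values are equivalencies against Rose Bengal sodium.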
Assay [15] in a line: qHTS assay to test for compound auto fluorescence at 460 nm (blue) in HepG2 cells (AID 720687). An outline of the steps: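 Cells (2,000/well in MEM with 10% FBS) attached overnight at 37 C, then were exposed to compound or DMSO for 1 hr at 37 C, 5% CO2. Fluorescence read at Ex/Em 405/460 nm, expressed as triamterene-equivalent signal.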
For assay [16], the target named is Glucocorticoid receptor (Homo sapiens) (UniProt P04150). Put plainly: qHTS assay to identify small molecule antagonists of the glucocorticoid receptor (GR) signaling pathway (AID 720692; active = well fitted inhibition curve with a large enough effect in the signal ratio in the repeat runs, not every such curve was filed as active; the % refers to the signal ratio; note: potency is the fitted concentration of half-maximal effect). Summed up: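 Dexamethasone (5 nM final) stimulated a stably integrated GRE-beta-lactamase reporter in HeLa cells during 18 h co-incubation with compounds; signal was quantified as fluorescence intensity of B/G FRET substrate after 2 h.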

Assay [17] in a line: qHTS assay to test for compound auto fluorescence at 460 nm (blue) in HepG2 cell free culture (AID 720685). Summed up: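 Compound (23 nL) or DMSO pinned into cell-free MEM with 10% FBS; blue fluorescence read at 405/460 nm excitation/emission, expressed as auto-fluorescence equivalency to triamterene.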
A short description of assay [18]: qHTS assay to test for compound auto fluorescence at 535 nm (green) in HepG2 cell free culture (AID 720686).
For assay [19], the target named is Glucocorticoid receptor (Homo sapiens) (UniProt P04150). Put plainly: qHTS assay to identify small molecule agonists of the glucocorticoid receptor (GR) signaling pathway (AID 720691; active = well fitted activation curve with a large enough effect in the signal ratio in the repeat runs, not every such curve was filed as active; the % refers to the signal ratio). Summed up:
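Reporter read-out: fluorescence intensity following 2 h room-temperature LiveBLAzer B/G FRET substrate loading. Prior step: GR-bla HeLa cells held 4 h, then treated 18 h at 37 C.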

The nature of assay [20]: qHTS assay for small molecules that induce genotoxicity in human embryonic kidney cells expressing luciferase-tagged ATAD5 (AID 651632). Note: nearly all actives have a fitted effect of over 15% in size. Summed up:
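Reporter cells (HEK293T) express luciferase-tagged ATAD5, a protein that accumulates after DNA damage. Treat 16 hr at 37C/5% CO2, add Amplite, wait 30 min at RT, and read luminescence.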
% is set by controls: 0 for no effect and ±100 for the full control effect.

Glucocorticoid receptor (Homo sapiens), sequence (P04150 whole entry, looked up): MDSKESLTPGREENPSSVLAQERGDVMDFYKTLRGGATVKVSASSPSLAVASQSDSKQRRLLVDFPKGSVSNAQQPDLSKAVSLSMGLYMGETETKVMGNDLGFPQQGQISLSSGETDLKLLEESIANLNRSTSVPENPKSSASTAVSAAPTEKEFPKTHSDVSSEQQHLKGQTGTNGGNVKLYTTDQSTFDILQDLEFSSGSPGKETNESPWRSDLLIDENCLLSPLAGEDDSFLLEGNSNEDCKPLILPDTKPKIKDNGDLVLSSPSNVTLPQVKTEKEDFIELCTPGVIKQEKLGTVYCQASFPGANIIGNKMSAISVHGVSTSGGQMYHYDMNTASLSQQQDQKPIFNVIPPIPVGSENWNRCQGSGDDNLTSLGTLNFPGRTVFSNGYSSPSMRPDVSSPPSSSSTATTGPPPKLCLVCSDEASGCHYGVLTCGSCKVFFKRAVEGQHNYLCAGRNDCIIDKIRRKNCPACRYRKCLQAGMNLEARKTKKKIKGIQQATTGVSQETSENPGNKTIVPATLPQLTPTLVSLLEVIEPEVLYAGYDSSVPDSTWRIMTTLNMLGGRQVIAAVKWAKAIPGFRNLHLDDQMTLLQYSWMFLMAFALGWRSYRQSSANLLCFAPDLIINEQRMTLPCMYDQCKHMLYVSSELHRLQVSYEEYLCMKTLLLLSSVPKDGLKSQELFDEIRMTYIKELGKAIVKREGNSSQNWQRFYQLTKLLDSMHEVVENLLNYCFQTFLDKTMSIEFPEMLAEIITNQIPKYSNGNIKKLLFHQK

Consider `O=C(O)Cc1cc(I)c(Oc2ccc(O)c(I)c2)c(I)c1`, for which the Potency was 4.52 µM (active) and 24.3 µM (active) in assay [1]; 3.59 µM (active) and 43.3 µM (active) in assay [2]; 68.6 µM (active) in assay [5]; 9.1 µM (active) and 3.47 µM (active) in assay [16]. Further, the Potency result in [3], in [4], in assay [8], in assay [11] and in assay [15] was “inactive” in each case. Also, the compound was classed as inactive in assay [6], in assay [7], in assay [9], in assay [10], in assay [12] and in [13]. The compound was classed as inactive in assay [14].

Consider `CCCCCCCCCCCCC(=O)O`, for which the Potency entry in assay [1], in [2], in assay [3], in [4], in [5] and in assay [8] was “inactive” in each case. Besides, the Potency result in assay [11], in assay [17] and in assay [19] was “inactive” throughout. Also, the compound was called inactive in assay [6], in assay [7], in [9], in assay [10], in assay [12] and in assay [14]. Also, the result in assay [18] was inactive.

`CNCC[C@@H](Oc1ccccc1C)c1ccccc1`: the Potency result in assay [20], in assay [2], in assay [3], in [8], in assay [11] and in assay [17] was “inactive” each time. For the same compound, the Potency result in [19] and in [16] was “inactive” throughout. Moreover, the compound was classed as inactive in [6], in assay [7], in assay [9], in assay [10], in assay [12] and in [13]. Besides, the result in assay [14] and in assay [18] was inactive.

With `c1ccc(-c2nc[nH]c2-c2ccccc2)cc1`, the Potency result in assay [20], in assay [2], in assay [3], in assay [4], in [8] and in [15] was “inactive” throughout. Also, the outcome in [6], in [13], in [14] and in [18] was inactive.

As to `CN1CCC(=C2c3ccccc3C=Cc3ccccc32)CC1`, the Potency entry in assay [20], in assay [2], in [3], in [4], in assay [8] and in assay [11] was “inactive” in each case. Also, the Potency entry in [17], in [15] and in assay [19] was “inactive” in each case. For the same compound, the result in assay [6], in assay [7], in [9], in [10], in assay [12] and in assay [13] was inactive. The call in assay [14] and in assay [18] was inactive.

Regarding `O=C(Cl)c1c(Cl)cccc1Cl`, the Potency entry in [20], in [2], in [4], in [5], in assay [8] and in assay [11] was “inactive” in each case. In addition, the Potency entry in assay [17] and in assay [15] was “inactive” throughout. The result in assay [6], in [7], in assay [9], in [10], in assay [12] and in [13] was inactive. The compound was classed as inactive in assay [14] and in assay [18].

For `CCCCOc1ccc(CC(=O)NO)cc1`, the Potency result in assay [20], in assay [2], in assay [4], in assay [19] and in [16] was “inactive” throughout. The Potency in [3] is 9.02 µM (active). Moreover, in assay [6], the fluorescence, relative to Rose Bengal was 0.376% [at 18.6 µM]. Besides, the fluorescence, % of fluorescein control in assay [7] is 0.007% [at 18.6 µM]; in [18], -0.0407% [at 18.6 µM]. Also, the fluorescence, % of triamterene in [8] is -0.0396% [at 18.6 µM]. For the same compound, the fluorescence, % of fluorescent control was 0.184% [at 18.6 µM] in assay [9]; -0.0158% [at 18.6 µM] in assay [11]; -0.0389% [at 18.6 µM] in assay [13]; 0.0098% [at 18.6 µM] in assay [17]; -0.124% [at 18.6 µM] in assay [15]. For the same compound, in assay [10], the fluorescence, % of fluorescein was 0.0125% [at 18.6 µM]. For the same compound, the activity change in [12] is 0.0033% [at 18.6 µM]. Further, the fluorescence, % of Rose Bengal in assay [14] is -0.259% [at 18.6 µM].
